This is a sample that favours compounds with a hit; in the whole collection about 1.4% have one here.
GLS inhibitor: qHTS for Inhibitors of Glutaminase (GLS); 0.21% of 410,000 active; Potency, µM (doses to about 45.5 µM), actives largely listed as inhibitors; GLS enzymatic activity, qHTS titration; Glutaminase kidney isoform, mitochondrial (Homo sapiens), O94925
Target sequence (O94925 whole entry, looked up, canonical isoform): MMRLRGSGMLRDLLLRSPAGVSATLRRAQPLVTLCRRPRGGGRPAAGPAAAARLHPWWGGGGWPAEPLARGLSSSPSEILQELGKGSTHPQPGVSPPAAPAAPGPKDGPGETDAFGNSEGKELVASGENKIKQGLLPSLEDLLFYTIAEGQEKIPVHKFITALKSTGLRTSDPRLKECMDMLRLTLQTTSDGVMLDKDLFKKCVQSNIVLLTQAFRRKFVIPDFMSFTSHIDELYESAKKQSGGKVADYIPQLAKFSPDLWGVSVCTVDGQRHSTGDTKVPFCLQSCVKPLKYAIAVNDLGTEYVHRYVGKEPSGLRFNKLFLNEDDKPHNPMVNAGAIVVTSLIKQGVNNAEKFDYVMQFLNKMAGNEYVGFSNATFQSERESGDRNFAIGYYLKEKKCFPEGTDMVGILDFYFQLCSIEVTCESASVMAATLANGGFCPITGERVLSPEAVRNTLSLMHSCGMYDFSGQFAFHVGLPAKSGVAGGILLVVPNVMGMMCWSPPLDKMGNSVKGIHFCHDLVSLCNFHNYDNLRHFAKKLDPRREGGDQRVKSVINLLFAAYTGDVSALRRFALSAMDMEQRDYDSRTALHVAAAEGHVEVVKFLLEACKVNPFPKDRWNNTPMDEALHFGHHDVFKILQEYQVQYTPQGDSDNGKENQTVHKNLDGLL
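hKGA in 45 mM KH2PO4 pH 8.2, 0.02% Tween-20 with pin-transferred compounds; 1 mM L-glutamine (stock) plus glutamate oxidase/HRP/Amplex Red coupling added. Fluorescence read initially and after 30 min at RT.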
LDHA block: qHTS assay for inhibitors of human lactate dehydrogenase. L-lactate dehydrogenase A chain (Homo sapiens), P00338. purified LDHA, NADH/diaphorase-resazurin fluorescence; stronger effect = lower value. activity change, % (values are at about 110 or 230 µM). 0.15% of 480,000 active. AID 1347041, 2019; in the data active means activity change below about -30%; inconclusive means mostly about -25% to -30%
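Remaining NADH was detected by diaphorase (0.133 mg/mL) converting 37 µM resazurin to fluorescent resorufin, read at 0 and 20 minutes. The preceding 5-minute room-temperature reaction used 2 nM LDHA, 0.2 mM sodium pyruvate and 0.06 mM NADH at pH 7.4.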
IDH1 R132H inh: qHTS for Inhibitors of mutant isocitrate dehydrogenase 1 (IDH1): qHTS | 0.093% of 390,000 active | IDH1-R132H enzyme, NADPH consumption, diaphorase/resazurin fluorescence | Potency, µM (series often up to 76.6 µM), hits mostly inhibitors | Isocitrate dehydrogenase [NADP] cytoplasmic (Homo sapiens), O75874; further: nearly all actives have a fitted effect of over 65% in size
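IDH1-R132H (0.5 ug/mL dispensed) in pH 7.5 Tris buffer was preincubated 30 min with compound, then given a substrate mix of 0.016 mM NADPH and 2 mM alpha-KG for 80 min at room temperature; remaining NADPH was read by diaphorase/resazurin fluorescence.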
rTrxR1 inhibitor: qHTS Assay for Inhibitors of Mammalian Selenoprotein Thioredoxin Reductase 1 (TrxR1): qHTS; AID 588453, 2011; recombinant rTrxR1, NADPH fluorescence consumption, selenite substrate; 1% of 390,000 active; Potency, µM (top dose mostly 114 µM), most hits filed as inhibitors; further: nearly all actives have a fitted effect of over 65% in size
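Rat TrxR1 (90 nM in the dispensed reagent) was pre-reduced with 400 uM NADPH for 5 min at room temperature, then incubated with compound for 15 min. After 400 uM selenite was added, NADPH fluorescence (Ex 340/Em 450 nm) was followed for 8 min.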
TrxR1 substrate: qHTS Assay for Substrates of Mammalian Selenoprotein Thioredoxin Reductase 1 (TrxR1): qHTS; purified TrxR1 substrate turnover, NADPH consumption readout; 0.01% of 390,000 active; Potency, µM (titrated, usually from 114 µM); AID 588456, 2011; further: nearly all actives have a fitted effect of over 50% in size
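Rat TrxR1, dispensed at 90 nM, was prereduced with 400 uM NADPH (final) for 5 min at ~22 deg C, then incubated with compound 15 min before 400 uM selenite. A first-read NADPH fluorescence drop versus no-compound background flagged substrates.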
PKM2 act: qHTS Assay for Activators of Human Muscle isoform 2 Pyruvate Kinase; Potency, µM (top dose mostly 57.5 µM), most hits filed as activators; purified PKM2, Kinase-Glo ATP luminescence, activation; response scale: 0% is enzyme alone, no compound; Pyruvate kinase PKM (Homo sapiens), P14618; 0.34% of 260,000 active; AID 1631, 2009; further: nearly all actives have a fitted effect of over 55% in size
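Purified hPK-M2 (>95%) run at intermediate activity with 0.1 mM ADP and 0.5 mM PEP in 50 mM imidazole pH 7.2, KCl, MgCl2; 1 h room temperature. ATP formed read by Kinase-Glo luminescence; normalized to uninhibited and no-enzyme controls.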
Of the large screens only hits and unclear results are named; the others gave an inactive call; ! = a repeat was not active. Unless noted, the call rests on the fitted dose curve; in most records, active means well fitted curve in the direction sought with a large enough effect; inconclusive means small, poorly fitted or top-dose-only effect, or another doubt; inactive means no such curve, though single readings can be large; an effect the other way counts as inactive or inconclusive.

O=C(NC1(C(F)(F)F)C(=O)Nc2c1c(=O)[nH]c(=O)n2Cc1ccco1)c1ccccc1 (stereo not given)	none (no result: GLS inhibitor, IDH1 R132H inh, rTrxR1 inhibitor, TrxR1 substrate, PKM2 act)
COC(=O)CSc1nc2c(c(-c3ccco3)c1C#N)CCCC2	rTrxR1 inhibitor 15.8µM
CC(C)NC(=O)c1ccc(-n2nc(Sc3ccc(Cl)cc3)ccc2=O)cc1	none (no result: GLS inhibitor, IDH1 R132H inh, rTrxR1 inhibitor, TrxR1 substrate, PKM2 act)
O=C(CCN1CCC2CCC(C2)C1)c1ccc(F)cc1 (stereo not given)	rTrxR1 inhibitor 1.58µM (no result: PKM2 act)
Nc1c(C(=O)NC2CC2)sc2nc3c(c(-c4ccco4)c12)CC/C3=C/c1ccco1	GLS inhibitor 1.8µM, rTrxR1 inhibitor inconclusive
CC(C)NC(=O)c1cc(-c2ccco2)nn1-c1ccc(Cl)cc1	rTrxR1 inhibitor 20µM, PKM2 act inconclusive
C#CCOCCOCCOCCNc1nc(N2CCN(C(=O)CCCCCCCCCCNC(=O)Cn3cc(CCCCCN)nn3)CC2)nc(N2CCN(C(=O)CCCCCCCCCCNC(=O)Cn3cc(CCCCCN)nn3)CC2)n1	rTrxR1 inhibitor 11µM (no result: PKM2 act)
CCC1Oc2ccc(C)cc2N(CC(=O)N(Cc2ccc(C)o2)C2CCCC2)C1=O (stereo not given)	rTrxR1 inhibitor 25.1µM, PKM2 act inconclusive
O=C(CN1C(=O)NC2(CCCC2)C1=O)N1CCN(c2ccccc2O)CC1	GLS inhibitor 3.16µM (no result: PKM2 act)
CCOc1ccc(S(=O)(=O)N2CCN(Cc3ncc(-c4ccccc4)o3)CC2)cc1	none (no result: GLS inhibitor, IDH1 R132H inh, rTrxR1 inhibitor, TrxR1 substrate, PKM2 act)
CN(C(=O)C=Cc1ccco1)c1ccccc1	none (no result: PKM2 act)
CC1(C)CC2(CC(c3ccc(F)cc3)c3ccc(O)cc3O2)NC(=S)N1 (stereo not given)	none
CCCCNC(=O)CC1N=C2c3ccccc3N=C(SCC(=O)Nc3cccc(OC)c3)N2C1=O (stereo not given)	GLS inhibitor 7.1µM
CCC(O)(CC)C(=O)NN(C(=O)CCl)c1ccccc1	rTrxR1 inhibitor inconclusive
O=C1CC(Sc2nnnn2-c2ccccc2)C(=O)N1c1cccc(Cl)c1 (stereo not given)	rTrxR1 inhibitor 31.6µM
CCn1c2ccccc2c2cc(CN3CCN(S(=O)(=O)Cc4ccccc4)CC3)ccc21	LDHA block -30.2
NS(=O)(=O)c1ccc(O)c(NC(=O)c2ccc([N+](=O)[O-])cc2)c1	LDHA block -57
CC(C)OC(=O)NCCOC(N)=O	none (no result: GLS inhibitor, IDH1 R132H inh, rTrxR1 inhibitor, TrxR1 substrate, PKM2 act)
CCC/C=C1/CCCOC(C(=O)NCc2ccc(C)o2)(C(F)(F)F)C1 (stereo not given)	rTrxR1 inhibitor 13µM (no result: PKM2 act)
CCc1ccc(CCC(=O)Nc2nccs2)o1	none
C#CCOCCOCCOCCNc1nc(N2CCN(C(=O)CCCCCCCCCCNC(=O)[C@H]([C@@H](C)CC)n3cc(CCCCN=C(N)N)nn3)CC2)nc(N2CCN(C(=O)CCCCCCCCCCNC(=O)[C@H](CCCCN)n3cc(C)nn3)CC2)n1	GLS inhibitor 16µM, rTrxR1 inhibitor inconclusive (no result: PKM2 act)
Cc1cc(C)c(C)c(S(=O)(=O)N2CCN(S(=O)(=O)c3ccc4c(c3)OCCO4)CC2)c1C	none (no result: GLS inhibitor, IDH1 R132H inh, rTrxR1 inhibitor, TrxR1 substrate, PKM2 act)
c1ccc(-c2noc(CSc3nnnn3C3CC3)n2)cc1	none (no result: GLS inhibitor, IDH1 R132H inh, rTrxR1 inhibitor, TrxR1 substrate, PKM2 act)
NN/C(=C\[N+](=O)[O-])Nc1ccc(Cl)cc1	rTrxR1 inhibitor 15.8µM
Cc1ccc(N(CN2C(=O)C3CC=CCC3C2=O)C(=O)c2ccco2)cc1Cl (stereo not given)	rTrxR1 inhibitor 14.1µM
COc1ccccc1C1=NS(=O)(=O)N(C)C(C(=O)N2CCCCC2C)=C1 (stereo not given)	none (no result: GLS inhibitor, IDH1 R132H inh, rTrxR1 inhibitor, TrxR1 substrate, PKM2 act)
C#CCOCCOCCOCCNc1nc(N2CCN(C(=O)CCCCCCCCCCNC(=O)Cn3cc(CCCCCN)nn3)CC2)nc(N2CCN(C(=O)CCCCCCCCCCNC(=O)[C@@H](CCC(=O)O)n3cc(CCCCCN)nn3)CC2)n1	none (no result: PKM2 act)
Cc1ccc2nc(C(=O)N3CCN(c4cccc(Cl)c4)CC3)cn2c1	none (no result: GLS inhibitor, IDH1 R132H inh, rTrxR1 inhibitor, TrxR1 substrate, PKM2 act)
C=C(C)[C@@H]1C2=CC(C(=O)OC)=C(C[C@@H](C(=C)C)[C@H]3O[C@H]3C3=C[C@H]1OC3=O)O2	rTrxR1 inhibitor 11.2µM (no result: GLS inhibitor, IDH1 R132H inh, PKM2 act)
CCC(=O)Nc1ccc(C(=O)NN=C(C)C)cc1	none (no result: GLS inhibitor, IDH1 R132H inh, rTrxR1 inhibitor, TrxR1 substrate, PKM2 act)
COc1ccc(N2CSC3=C(C#N)C(c4cc(OC)ccc4OC)CC(=O)N3C2)c(OC)c1 (stereo not given)	rTrxR1 inhibitor 14µM
COc1ccc(NC(=O)C(C)N2CCN(C)CC2)cc1 (stereo not given)	none (no result: PKM2 act)
O=C(CN1C(=O)C(=O)N(CCC2=CCCCC2)C1=O)c1c[nH]c2ccccc12	none (no result: PKM2 act)
Cc1ccccc1CS(=O)(=O)Cc1ccc(C(=O)NCc2ccco2)o1	rTrxR1 inhibitor 79µM
O=C(CCl)N(CCc1ccccc1)Cc1cccs1	none (no result: GLS inhibitor, IDH1 R132H inh, rTrxR1 inhibitor, TrxR1 substrate, PKM2 act)
C=C(C)CN1CCN(Cc2ccc(C#N)cc2)CC1	none (no result: GLS inhibitor, IDH1 R132H inh, rTrxR1 inhibitor, TrxR1 substrate, PKM2 act)
Cc1ccc(N(NC(=O)C(O)(c2ccccc2)c2ccccc2)C(=O)CCl)cc1	rTrxR1 inhibitor 7.08µM
O=C(Nc1cc([N+](=O)[O-])ccc1O)c1ccc2c(c1)C(=O)N(Cc1ccco1)C2=O	LDHA block -56, rTrxR1 inhibitor 79µM
Cc1cc2nc(-c3ccc(SCC(=O)N4CCOCC4)nc3)[nH]c2cc1C	none
O=C(CCl)N(CCc1ccccc1)CCc1ccccc1	rTrxR1 inhibitor 11µM
FC(F)(F)C1=Nc2cccc3cccc(c23)N1	GLS inhibitor inconclusive, rTrxR1 inhibitor 40µM (no result: PKM2 act)
CCc1ccc(CNC(=O)c2ccc(CS(=O)(=O)Cc3ccccc3C)o2)cc1	none (no result: PKM2 act)
O=C(Cc1ccc(F)cc1)N1CCN(c2ncnc3c2nnn3-c2ccc(F)cc2)CC1	none (no result: GLS inhibitor, IDH1 R132H inh, rTrxR1 inhibitor, TrxR1 substrate, PKM2 act)
CCOC(=O)C1CCN(Cc2ccc(O)c3ncccc23)CC1	rTrxR1 inhibitor 7.1µM
